From PubChem BioAssay AID734 (The Scripps Research Institute Molecular Screening Center, 2007) come the findings set out here.

The campaign covered roughly 5,100 compounds. Fewer than 10 were called active.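 The calls were made as follows: active = inhibition above the mean inhibition over all tested compounds plus 3 SD (cut at about 75% in these data); inactive = the rest.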 A selection follows.

This assay deals with Collagenase 3 (Homo sapiens) (UniProt P45452). Put plainly: MMP13 inhibitors among fluorescent compounds, confirmation, biochemical, possible fluorescent artifacts, delta fluorescence (AID 734).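 Also: 0% = DMSO only wells and 100% = 8 µM reference MMP13 inhibitor.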 The settings on record: MMP13 fTHP FRET cleavage, delta fluorescence 4 h; hits give high values;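 each compound tested at 4 µM nominal in triplicate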.
In the case of `CC(C)COc1ccc(-c2nnc(-c3ccco3)o2)cc1`, the inhibition is 3.48% (inactive). As to `COC(=O)c1cc2c(s1)CS(=O)C2` (centres undefined), the inhibition is 5.21% (inactive). Consider `CCCn1c(=N)c(C(=O)NCC2CCCO2)cc2c(=O)n3cccc(C)c3nc21` (centres undefined), for which the inhibition was 0.11% (inactive).

For `CCOC(=O)c1cc2c(=O)n3ccccc3nc2n(C(C)C)c1=NC(=O)c1ccncc1`, the inhibition was -11.4% (inactive).

With `CC(=O)Nc1nc2n(n1)C(c1ccccc1)C=C(c1ccccc1)N2` (centres undefined), the inhibition was 0.41% (inactive). To `COCCNC(=O)c1cc2c(-c3ccccc3F)nn(C)c2s1` belongs -5.47% (inactive); to `COc1ccc2cc3cc(C(=O)NCCN4CCc5ccccc5C4)oc3nc2c1`, -102% (inactive). For the compound `CCS(=O)(=O)Nc1c(C(=O)O)[nH]c2ccccc12`, the inhibition is 3.79% (inactive). To `Cc1cccc(-n2c(=O)[nH]c3c(C(N)=O)nc(-c4ccccc4Cl)nc32)c1` belongs 6.92% (inactive).

On to `OCc1ccccc1OCCOc1ccc(Cl)c2cccnc12`, for which the inhibition was 6.18% (inactive). For the compound `CCCCOC(=O)Cc1c(O)c2ccccc2[nH]c1=O`, the inhibition is 0.98% (inactive). On to `O=C(Nc1ccc(-c2nc3cccnc3s2)cc1)c1ccc(Br)o1`, for which the inhibition was 2.61% (inactive). Turning to `COc1ccc(C2C(C(=O)N3CCN(c4ccccn4)CC3)CC(=O)N2c2ccc(OC)cc2)cc1` (centres undefined), the inhibition is 1.09% (inactive).

As for `COc1ccc2[nH]c(=O)c(-c3noc(-c4ccccc4)n3)cc2c1`, the inhibition was 3.55% (inactive). To `CC(C)CCNC(=O)C(c1ccco1)N(Cc1ccccc1)C(=O)c1snc(C(N)=O)c1N` (centres undefined) belongs 2.54% (inactive); to `COc1cccc(=O)c2c(C)oc(C)c12`, 6.64% (inactive); to `CCOC(=O)CSc1nc(-c2ccc3c(c2)OCO3)ccc1C#N`, 86.3% (active). Regarding `O=c1[nH]c2cc3c(cc2cc1C(c1nnnn1C1CCCC1)N1CCSCC1)OCCO3` (centres undefined), the inhibition was 1.34% (inactive). As for `COc1cc2cc(CN(CCN3CCCC3)C(=O)Nc3ccc(F)cc3)c(=O)[nH]c2cc1OC`, the inhibition is 1.27% (inactive). Regarding `COCCn1c(SCc2csc(-c3ccccc3)n2)nc2ccccc21`, the inhibition was 3.46% (inactive). For `O=C(OCCn1cncn1)c1cc2ccccc2oc1=O` the value was -0.22% (inactive). To `CN1C(=O)Cc2cc(S(=O)(=O)N3CCOCC3)ccc21` belongs 2.06% (inactive); to `O=S(=O)(c1ccccc1C(F)(F)F)N1CCOCC1`, 6.08% (inactive); to `CCC(=O)N/C(N)=N/c1nc(C)c2cc(OC)ccc2n1`, 1.9% (inactive).
